The text below walks through data of PubChem BioAssay (NCI).

Each structure is given as a SMILES string. The panel holds about 83,000 compounds, 20% with a hit somewhere; the sample as a whole holds those more often.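 Cell lines were cultured in 96-well plates, exposed to a single compound concentration, and assessed for percent growth 48 hours later.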 A number with no mark means an inactive call. Activity calls are given as the source filed them.

This assay deals with NCI-H322M lung. The assay can be described thus: NCI-60 one-dose screen, 48 h (100 = growth as untreated, 0 = no growth, -100 = all killed). The following applies: 10 µM unless noted. As to the method: Growth inhibition of the NCI-H322M human Non-Small Cell Lung tumor cell line is measured as a screen for anti-cancer activity. Cells are grown in 96 well plates and exposed to the test compound for 48 hours. Compounds are tested at a single concentration, which is 10^-5 M for most compounds. The reported endpoint is percent growth (GI% or GIPRCNT), where numbers from 0 - 100% represent growth inhibition, and numbers from -100% - 0 represent cell death. For example, a value of 40 represents 60% growth inhibition. A value of 0 means no net growth occurred over the course of the experiment. A value of -40 indicates 40% of cells at the beginning of the experiment died by the end of the experiment. A value of -100 means all cells are dead at the end of the experiment.
NCI-60 Human Tumor Cell Lines Screen was performed using the standard one-dose NCI protocol, which is described in more detail at https://dtp.cancer.gov/discovery_development/nci-60/default.htm.
Compounds with GIPRCNT values below 10 were considered active. Activity score was based on GIPRCNT using the following formula: […]
Score is 0 for GIPRCNT values of 100 or above, 50 for GIPRCNT values of 0, and 100 for GIPRCNT values of -100.
For the compound `Oc1c(CN2CCC(N3CCOCC3)CC2)cc(Cc2cc(CN3CCC(N4CCOCC4)CC3)c(O)c3ncccc23)c2cccnc12`, the growth is 37.6%.

With `Cc1nc2ccccc2c(/C=C/c2ccc(F)cc2)c1C(=O)/C=C/c1ccccc1`, the growth was 37.7%. The figure for `Cc1nn(-c2ccc([N+](=O)[O-])cc2)c2ncnc(N/N=C/c3ccccc3O)c12` is 13.4%; for `C=CC(=O)Nc1cccc(Oc2nccc(Nc3nnc(-c4ccc(Br)cc4)s3)n2)c1` it is 110%; for `Cc1ccc2c(c1)nc(C)n2-c1ncnc2c1CC(C)c1cc(O)ccc1N2C` (stereo not given) it is 64%.

Take `CCOC(=O)CC1CSC(N/N=C/c2ccc(F)c(Br)c2)=N1` (stereo not given): the growth is 109%. Take `Cc1ccc2c(c1)=C/C(=C\c1cc(-c3ccccc3)[nH]c1O)C(=O)N=2`: the growth is 82.2%.

For `Clc1ccc(-c2nc(C(Cl)Cl)nc3cc(-c4ccccc4)nn23)cc1`, the growth is -50.5% (active). For `CC1(C)N=C(N)N=C(N)N1c1ccc(S(=O)(=O)Nc2nccs2)cc1` the value was 104%; for `COc1ccc(C(=O)Nc2ncc(Cc3ccc(Cl)cc3)s2)cc1`, 35.7%. Consider `NS(=O)(=O)c1ccc(C(=O)N=Nc2c(O)[nH]c3ccc(Cl)cc23)cc1`, for which the growth was 104%. As to `CS(=O)/C(C#N)=C\C=C\c1cccc(Cl)c1` (stereo not given), the growth is 24.1%. The figure for `COC(=O)/C=C1/SC(=Nc2ccc(F)cc2)N(CCc2c[nH]c3ccc(O)cc23)C1=O` is 92.1%; for `COc1ccc(-c2nc3c(c(-c4ccc(Cl)cc4)nn3-c3ccccc3)c(-c3ccccc3)c2C#N)cc1` it is 102%.

With `COc1ccc(N/N=C/c2cn(-c3ccc(C(=O)O)cc3)nc2-c2cc3ccccc3oc2=O)cc1`, the growth is 85.2%.

Consider `CCOC(=O)C#Cc1c(C(=O)OCC)nnn1[C@@H]1O[C@H](COC)[C@@H](OC)[C@H]1OC`, for which the growth was 92.9%. The figure for `O=C1C=CC2(O)OC/C(=C\c3ccccc3)C(O)=C2C1=O` (stereo not given) is 72.2%; for `Nc1ncnc2c1N=C(c1ccc(Cl)cc1)CC(c1cccc(Nc3ccnc4cc(Cl)ccc34)c1)N2` (stereo not given) it is 84.1%.

Take `O=C(CSc1nnnn1-c1ccccc1)Nc1ccc(Oc2ccccc2)cc1`: the growth was 114%.

For `Cc1cc(C(=O)CCCC(=O)c2cc(C)c(O)c(C)c2)cc(C)c1O`, the growth was 114%. Take `CCCCCc1ccc(S(=O)(=O)Nc2cc(-c3csc(NC(C)=O)n3)ccc2N2CCN(C)CC2)cc1`: the growth is 73.2%. Regarding `Cc1ccc(S(=O)(=O)OCC#CCOS(=O)(=O)c2ccc(C)cc2)cc1`, the growth is 93.9%. In the case of `COc1ccc2c(c1)C(C)Cc1c(ncnc1-n1cnc3cc(C)ccc31)N2C` (stereo not given), the growth was 48.6%.

For `COc1cc(Cc2cc(-c3ccccc3)nn(Cc3ccccc3)c2=O)cc(OC)c1OC`, the growth is 78.5%. In the case of `COc1cc(/C=C/C(=O)N2CCN(C(=O)c3cc(OC)c(OC)c(OC)c3)CC2)ccc1OCCCOc1cc2c(cc1OC)C(=O)N1CCC[C@H]1C=N2`, the growth is -5.89% (active). Turning to `CS(=O)(=O)c1ccc(-c2nc3ccccc3n2CC(=O)N/N=C/c2ccccc2)cc1`, the growth is 95.5%. The figure for `c1ccc(-c2ccc3c(c2)C2(CCNCC2)CN3)cc1` is 102%; for `COC(=O)c1sccc1-c1cc(O)c(C(=O)Nc2ccccc2)s1` it is 93.3%.

For `Cc1ccc2c(c1)sc1nc(-c3c[nH]c4ccccc34)c(Nc3ccccc3)n12`, the growth is 106%. As to `COc1cccc(CNc2c3ccccc3nc3ccccc23)c1OC`, the growth is 41.6%.

With `C=C1C(=O)O[C@H]2[C@H]1CC/C(COC(=O)NCc1ccc(Cn3c(=O)sn(-c4ccc(I)cc4)c3=O)cc1)=C\CC[C@@]1(C)O[C@@H]21`, the growth is 101%.

`COc1ccc(C=Nc2c(C(=O)Nc3cccc(Cl)c3C)sc3nc(C)c(C(=O)/C=C/c4ccc(OC)cc4)cc23)cc1`: the growth is 43.1%. In the case of `Cc1ccc2cnc(N)c(C#Cc3cc(C(=O)Nc4ccc(CN5CCN(C)CC5)c(C(F)(F)F)c4)cnc3C)c2c1`, the growth is 17.8%. The figure for `Fc1cc2[nH]ncc2c2c3c(c(-c4cn[nH]c4C(F)(F)F)nc12)CCCC3` is -0.0231% (active); for `O=C(Nc1cc(Cl)cc(Cl)c1)Oc1c(Cl)c(Cl)c(Cl)c(Cl)c1Cl` it is 99.2%; for `Cc1nc([P+](c2ccccc2)(c2ccccc2)c2ccccc2)c(N2CCCCC2)o1` it is 78.4%. In the case of `COc1ccc(C(c2cc(OC)c(OC)c(OC)c2)N2CCCCC2)cc1` (stereo not given), the growth is 47.9%.

For `Cc1c2ccccc2nc2cc3c(cc12)[C@H]1CC[C@]2(C)C(=O)CC[C@H]2[C@@H]1CC3`, the growth is 98.5%.

In the case of `Clc1ccc2nn3c4ccccc4c(OCCN4CCOCC4)nc3c2c1`, the growth was 84.4%. The figure for `CCCOC(=O)Nc1nc2ccc(SCC)cc2s1` is 99.3%.
